# Assay results as given in PubChem BioAssay (EPA / NIEHS).
# Where “and” joins values, the source holds several entries; their conditions need not be identical. Identical values can stand only once. Results filed as inconclusive are left out. More than one record can exist for a structure, and the calls need not agree. Calls of active or inactive are those of the source. Rule for the calls, unless noted: active = hit-call score of the fitted dose curve at least 0.9, where 1 is the maximum; inconclusive = response in the unintended direction; inactive = score below 0.9.
# What was measured:
# [1] = CCTE_Simmons_CellTiterGLO_HEK293T: Viability Assessment in CCTE's Assays for Thyroperoxidase (TPO) Inhibition, Simmons Lab (AID 2283665);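 for AC50: cells exposed to compound for 24 h before readout; actives reduce ATP signal below DMSO vehicle meaning cytotoxicity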
# How it was run: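 HEK293T, 10 000 cells/well, DMEM + 1% FBS; 8-pt titration 5 nM–87.5 uM [final], 0.5% DMSO; 24 hr, 37C, 5% CO2; CellTiter-Glo luminescence; n=3 biological replicates.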
# [2] = Tanguay_ZF_120hpf_TR_legacy: (Legacy) Oregon State University Tanguay Lab 120 Hour Post-fertilization zebrafish Assay for Touch Response (AID 2283667)
# How it was run: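 Tropical 5D wild-type zebrafish embryos statically exposed to 120 hpf at 28°C, sealed and dark-covered, 0.64% DMSO final; touch response scored as present/absent by brightfield microscopy at 120 hpf. Trimethyltin chloride 5 uM positive control; dead embryos not scored.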
# [3] = CEETOX_H295R_MTT_cell_viability: Viability Assessment in the CeeTox HT-H295R MTT Assay (AID 2283718; active = hit-call score of the fitted dose curve at least 0.9, where 1 is the maximum; inactive = score below 0.9;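 for AC50: curve fitted both ways so AC50 may mark viability loss or gain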)
# How it was run: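 Human H295R adrenal cells, prestimulated 48 h with 10 uM forskolin, were exposed 48 h to chemicals in 0.1% DMSO. Viability was measured in the same wells by MTT (0.5 mg/ml, 4 h, 37 C), absorbance 570/650 nm, as percent of controls.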
# [4] = Tanguay_ZF_120hpf_ActivityScore_legacy: (Legacy) Oregon State University Tanguay Lab 120 Hour Post-fertilization zebrafish Assay Score for Activity (AID 2283742);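 for AC50: dechorionated Tropical 5D wild-type zebrafish embryos held singly per well; static exposure from 6 hpf until 120 hpf at 28 °C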
# How it was run: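 Dechorionated Tropical 5D embryos, one per well from 6 hpf, statically exposed to 120 hpf at 28 °C in 0.64% DMSO. Mortality and malformations scored binary by brightfield microscopy; activity score combines 18 endpoints, fitted positively versus DMSO.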
# [5] = biological target: Luciferin 4-monooxygenase (Photinus pyralis) (UniProt P08659); test: CCTE_Simmons_QuantiLum_inhib_2: CCTE's Firefly Luciferase Inhibition Assay, Simmons Lab (AID 2283767)
# Chain of Luciferin 4-monooxygenase (Photinus pyralis) (P08659 whole entry, looked up): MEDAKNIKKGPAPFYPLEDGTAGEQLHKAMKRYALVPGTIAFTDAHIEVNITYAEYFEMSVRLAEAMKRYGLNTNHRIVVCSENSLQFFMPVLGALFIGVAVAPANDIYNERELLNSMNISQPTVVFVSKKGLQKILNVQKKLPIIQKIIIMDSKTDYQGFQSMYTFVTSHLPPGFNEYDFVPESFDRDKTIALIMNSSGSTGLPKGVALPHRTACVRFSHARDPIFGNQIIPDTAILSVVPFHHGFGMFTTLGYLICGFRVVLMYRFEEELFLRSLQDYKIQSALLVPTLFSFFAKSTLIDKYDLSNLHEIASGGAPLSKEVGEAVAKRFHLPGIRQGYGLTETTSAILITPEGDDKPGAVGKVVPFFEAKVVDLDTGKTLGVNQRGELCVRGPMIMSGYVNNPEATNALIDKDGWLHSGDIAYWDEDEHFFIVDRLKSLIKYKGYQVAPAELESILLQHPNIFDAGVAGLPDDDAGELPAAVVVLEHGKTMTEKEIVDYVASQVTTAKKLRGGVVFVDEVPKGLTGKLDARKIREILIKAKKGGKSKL
# How it was run: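 Luminescence loss relative to DMSO vehicle defines inhibition; detection reagent containing 150 uM D-luciferin and 147 uM dATP (final, pH 7.8) is injected immediately before each read. Enzyme is preincubated with an 8-point titration (5 nM–87.5 uM final) for 30 min at 37C.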
# [6] = STM_H9_OrnithineISnorm_perc: Stemina devTOX quickPredict H9 human embryonic stem cell (hESC)-based Assay for Ornithine (ORN) Metabolite Biomarker, Normalized (AID 2283712; active = hit-call score of the fitted dose curve at least 0.9, where 1 is the maximum; inactive = score below 0.9;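 note: ornithine released into spent medium during last day measured by mass spectrometry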)
# How it was run: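 H9 human embryonic stem cells kept pluripotent receive test chemical over 72 h, refreshed daily by media exchange. Media from the closing 24 h is deproteinized and analysed by UPLC-HRMS on an amide column; ornithine signal is scaled to labelled standard and vehicle.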
# [7] = STM_H9_CystineISnorm_perc: Stemina devTOX quickPredict H9 human embryonic stem cell (hESC)-based Assay for Cystine (CYSS) Metabolite Biomarker, Normalized (AID 2283713; active = hit-call score of the fitted dose curve at least 0.9, where 1 is the maximum; inactive = score below 0.9)
# How it was run: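 H9 hESC, pluripotent; compound 72h, re-dosed q24h with medium change. Last-24h medium → 40% acetonitrile deproteinization → UPLC-HRMS. CYSS area / C13-CYSS standard, then % of 0.1% DMSO median.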
# [8] = STM_H9_OrnCyssISnorm_ratio: Stemina devTOX quickPredict H9 human embryonic stem cell (hESC)-based Assay for Ornithine (ORN):Cystine (CYSS) Ratio (AID 2283714)
# How it was run: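 Undifferentiated H9 hESCs exposed 72 h, media and compound replaced every 24 h; final 24-h conditioned media deproteinized and analysed by UPLC-HRMS against C13 spike-ins. Value is the internal-standard-normalized ORN/CYSS ratio versus 0.1% DMSO.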
# [9] = read-out: Cytochrome P450 (CYP24A1_1), CYP24A1 (gene 1591); test: LTEA_HepaRG_CYP24A1_1: Life Technologies and Expression Analysis (LTEA) Assay for Cytochrome P450 (CYP24A1_1) using HepaRG (AID 2283671; active = hit-call score of the fitted dose curve at least 0.9, where 1 is the maximum; inactive = score below 0.9); conditions: mRNA level, 48 h; actives raise or lower the signal
# How it was run: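 Differentiated human HepaRG cells in serum-free induction medium, exposed 48 h in duplicate to eight half-log concentrations from 100 uM top, 0.5% DMSO. Transcript measured by TaqMan qRT-PCR, normalised to ACTB, GAPDH, POLR2A; bidirectional fitting versus DMSO.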
# [10] = ArunA_CellTiter_hNC: Viability Assessment in the ArunA Biomedical's Oris Neural Crest (hNC) Cell Migration Assay (AID 2283752)
# How it was run: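 Cell titer was measured with the CellTiter Aqueous One reagent after 72 h of chemical dosing. Cells were H9-derived embryonic neural crest stem cells seeded on Matrigel, 60,000 per well, and given 16 h at 37C beforehand.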
# [11] = ArunA_CellTiter_hNP: Viability Assessment in the ArunA Biomedical's Oris Neural Crest (hNC) Cell Migration Assay (AID 2283753)
# How it was run: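 H9-derived hNP1 neuroprogenitors, 60,000/well on Matrigel, cultured 16 h, then 72 h chemical exposure in test medium. Cell titer via CellTiter Aqueous One; positive-direction fit vs DMSO.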
# [12] = ArunA_Migration_hNP: ArunA Biomedical's Oris Neuroprogenitor (hNP) Cell Migration Assay (AID 2283754)
# How it was run: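 Human H9-derived hNP1 neuroprogenitors on Matrigel with LIF/bFGF, plated around seeding stoppers for 16 h at 37C; stoppers removed at start of 72 h chemical exposure. Calcein-AM staining, fluorescence 494/517 nm in detection zone; loss-of-signal vs DMSO; cytochalasin D control.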
# [13] = ArunA_Migration_hNC: ArunA Biomedical's Oris Neural Crest (hNC) Cell Migration Assay (AID 2283755)
# How it was run: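 Human H9-derived neural crest stem cells, 60,000/well on Matrigel, 16 h at 37C, then 72 h chemical exposure after seeding-stopper removal. Migration into detection zone read as calcein-AM fluorescence (ex494/em517), relative to DMSO.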
# [14] = ArunA_NOG_NucleusCount: ArunA Biomedical's Neurite Outgrowth (NOG) Assay for Nucleus Count (AID 2283756)
# How it was run: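 Human H9-derived differentiated neurons were exposed for 48 h right after seeding. Hoechst-stained nuclei gated by size and intensity were counted by automated high-content imaging as viable neurons. Loss of signal vs DMSO.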
# [15] = ArunA_NOG_NeuriteLength: ArunA Biomedical's Neurite Outgrowth (NOG) Assay for Neurite Length (AID 2283757)
# How it was run: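 Differentiated human H9-derived neurons were exposed for 48 h from seeding, then stained with Hoechst and βIII-tubulin. Automated high-content imaging gave total neurite length per valid neuron, counting processes >10 um. Loss of signal was scored versus DMSO.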
# [16] = ArunA_NOG_NeuritesPerNeuron: ArunA Biomedical's Neurite Outgrowth (NOG) Assay for Neurites Per Neuron (AID 2283758)
# How it was run: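 Differentiated human H9-derived neurons exposed to chemicals for 48 h from seeding, then stained with Hoechst and βIII-tubulin/DyLight 488. Automated imaging counted neurites (processes >10 um) per valid neuron; loss of signal versus DMSO scored.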
# [17] = ArunA_NOG_BranchPointsPerNeurite: ArunA Biomedical's Neurite Outgrowth (NOG) Assay for Branch Points Per Neurite (AID 2283759)
# How it was run: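 Automated image analysis traced neurites (processes >10 um) from valid cell bodies after Hoechst and βIII-tubulin staining. hNN cells from H9 embryonic stem cells, 48 h exposure. Fitted bidirectionally against DMSO.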
# [18] = CCTE_Padilla_ZF_144hpf_TERATOSCORE: (Legacy) CCTE's 144 Hour Post-fertilization zebrafish Assay Teratoscore, Padilla Lab (AID 2283679; active = hit-call score of the fitted dose curve at least 0.9, where 1 is the maximum; inactive = score below 0.9)
# How it was run: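 Larvae scored by eye at 144 hpf for death, hatching and malformations after a day in clean Hanks'. Before that, daily-renewed exposure at 80 uM (0.4% DMSO, 26C) from roughly 6-8 hpf through 5 dpf, 4 embryos per chemical.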
# [19] = tested on: Thyroperoxidase (TPO), gene 445522; test: CCTE_Simmons_GUA_TPO: CCTE's Guaiacol Assay for Thyroperoxidase (TPO) Inhibition, Simmons Lab (AID 2283750)
# How it was run: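 Porcine thyroid microsomes (25 ug) in 200mM potassium phosphate, preincubated 30 s at 37C with compound (8 concentrations, 5 nM–87.5 uM) and 35mM guaiacol; 1mM H2O2 starts reaction. Absorbance change at 450nm over first 80 s; loss of signal versus DMSO, three replicates.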
smiles,measurement,setting,value
O=C(O)c1cccc(N(Cc2cccnc2)c2ccc(OC(F)F)c(OC(F)F)c2)c1,outcome,[1],inactive
same,outcome,[2],inactive
same,outcome,[3],inactive
same,outcome,[4],inactive
same,outcome,[5],inactive
CCn1nc(Cc2ccccc2)cc1C1CCN(C[C@H]2C[C@H](N(C)[C@@H](C(=O)O)C(C)C)C[C@@H]2c2cccc(F)c2)CC1,AC50,[1],42.8 µM (active)
same,outcome,[2],inactive
same,outcome,[4],inactive
same,outcome,[5],inactive
Cn1cnc([N+](=O)[O-])c1Sc1ncnc2nc[nH]c12,AC50,[1],1.09 µM (active)
same,outcome,[2],inactive
same,AC50,[6],3.25 µM (active)
same,AC50,[7],3.49 µM (active)
same,AC50,[8],3.28 µM (active)
same,outcome,[4],inactive
same,outcome,[5],inactive
CCCN(C1CCN(C(=O)C2CCNCC2)CC1)[C@@H]1CCc2ccc(OC)cc2C1,AC50,[1],18.2 µM (active)
same,outcome,[2],inactive
same,outcome,[4],inactive
same,outcome,[5],inactive
O=C(NS(=O)(=O)/C=C/c1ccccc1)c1ccc(F)cc1Cl,outcome,[2],inactive
same,AC50,[3],11.2 µM (active)
same,outcome,[4],inactive
COc1ccc(/C=C/S(=O)(=O)NC(=O)c2ccc(C)cc2Cl)cc1,outcome,[2],inactive
same,AC50,[3],3.37 µM (active)
same,outcome,[4],inactive
COCCOCCOCCOC,outcome,[2],inactive
same,outcome,[6],inactive
same,outcome,[7],inactive
same,outcome,[8],inactive
same,outcome,[4],inactive
COc1ccc(-n2nc(C(F)F)cc2-c2ccc(S(C)=O)cc2)cc1 (stereo not drawn),AC50,[2],38.2 µM (active)
same,outcome,[3],inactive
same,AC50,[4],151 µM (active)
Clc1nc(Cl)c(Cl)c(Cl)c1Cl,outcome,[2],inactive
same,outcome,[4],inactive
CC(C)CCCCCCOC(=O)c1ccc(C(=O)OCCCCCCC(C)C)c(C(=O)OCCCCCCC(C)C)c1,outcome,[2],inactive
same,outcome,[9],inactive
same,outcome,[4],inactive
COc1ccc2sc(C(=O)Nc3nnn[nH]3)c(OC(C)C)c2c1,outcome,[2],inactive
same,AC50,[6],1.33 µM (active)
same,AC50,[7],1.65 µM (active)
same,AC50,[8],1.52 µM (active)
same,outcome,[4],inactive
CNS(=O)(=O)c1cc(C(=O)N2CCC(CCN3C4CCC3CC(n3c(C)nc5ccccc53)C4)(c3cccc(F)c3)CC2)c(Cl)cc1F (stereo not drawn),outcome,[2],inactive
same,outcome,[3],inactive
same,outcome,[4],inactive
Fc1ccccc1[C@@H](F)COC1CCC(Nc2ncnc3[nH]ncc23)CC1 (stereo partly drawn),outcome,[2],inactive
same,outcome,[6],inactive
same,outcome,[7],inactive
same,outcome,[8],inactive
same,AC50,[3],6.77 µM (active)
same,outcome,[4],inactive
CC(C)CCCCCCCOC(=O)CCCCC(=O)OCCCCCCCC(C)C,outcome,[2],inactive
same,outcome,[4],inactive
O=C1CCCCCN1,outcome,[2],inactive
same,outcome,[4],inactive
CC(C)=CCCC(C)=CC=O,outcome,[1],inactive
same,AC50,[6],0.0217 µM (active)
same,outcome,[7],inactive
same,outcome,[4],inactive
same,outcome,[5],inactive
Cn1c(=O)c2c(ncn2C)n(C)c1=O,outcome,[2],inactive
same,outcome,[6],inactive
same,AC50,[7],181 µM (active)
same,outcome,[4],inactive
CCCCC(CC)COC(=O)c1ccc(C(=O)OCC(CC)CCCC)cc1 (stereo not drawn),outcome,[2],inactive
same,outcome,[3],inactive
same,outcome,[4],inactive
CC(C)c1cccc(C(C)C)c1N1C(=O)c2ccc(O)cc2C1=O,outcome,[2],inactive
same,outcome,[9],inactive
same,AC50,[6],27.8 µM (active)
same,AC50,[7],24 µM (active)
same,AC50,[8],14.9 µM (active)
same,AC50,[3],3.83 µM (active)
same,AC50,[4],29.5 µM (active)
same,AC50,[10],4.05 µM (active) and 11.8 µM (active)
same,AC50,[11],20.7 µM (active)
same,AC50,[12],7.81 µM (active) and 3.04 µM (active)
same,AC50,[13],7.71 µM (active) and 2.24 µM (active)
same,outcome,[14],inactive
same,AC50,[15],13.3 µM (active)
same,outcome,[15],inactive
same,AC50,[16],5 µM (active) and 13.3 µM (active)
same,outcome,[17],inactive
CCCCCCCCO,outcome,[2],inactive
same,outcome,[3],inactive
same,outcome,[4],inactive
CCOC(=O)CC(CC(=O)OCC)(OC(C)=O)C(=O)OCC,outcome,[2],inactive
same,outcome,[18],inactive
same,outcome,[4],inactive
CCCCCCCCCCCCCCCO,outcome,[2],inactive
same,AC50,[3],0.0667 µM (active)
same,outcome,[4],inactive
Cc1ccc(O)cc1,outcome,[2],inactive
same,outcome,[3],inactive
same,outcome,[4],inactive
Nc1nc2ncc(CNc3ccc(C(=O)N[C@@H](CCC(=O)O)C(=O)O)cc3)nc2c(=O)[nH]1,outcome,[1],inactive
same,outcome,[6],inactive
same,outcome,[7],inactive
same,outcome,[4],inactive
same,outcome,[19],inactive
same,outcome,[5],inactive
